# The source made the active and inactive calls.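 How the source made its calls: active means visually confirmed hit in the image check and inhibition above 20%; inconclusive means visually confirmed hit but inhibition not above 20%; inactive means no visual hit in the image check.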
# Experiment: inhibitors of E-selectin induction by TNFa, primary screen, imaging, HUVEC, immunofluorescence, MLSMR starter and 10KST1 sets (AID 487);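 on inhibition: signal is fraction of cell area covered by stained E-selectin grains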;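 on nuclei count: 100% = median nuclei count of all wells on the same plate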
# Settings: HUVEC TNFalpha-induced E-selectin immunofluorescence imaging, at 2 µM; inhibition: stronger effect = higher value; nuclei count: measured here: cell number, toxicity
SMILES,nuclei count,inhibition
COc1cc(-c2c(C#N)c(N)nc3c2CCCC3)cc(OC)c1OC,121%,-110% (inactive)
O=C(OCc1cccs1)c1ccccc1NS(=O)(=O)c1ccc2c(c1)OCCO2,108%,9.5% (inactive)
O=C1NCCCc2c1no[n+]2[O-],107%,-31.3% (inactive)
CCOC(=O)c1cc2oc(C)cc2n1CC(=O)OC1CCCCC1,102%,-13.6% (inactive)
Cc1cccc(-n2ncc(C#N)c2N)c1,144%,-44.1% (inactive)
CC(=O)c1cc(-c2ccccc2)n(CC(=O)N2CCC(N3CCCCC3)CC2)c1C,115%,-37.4% (inactive)
CN(C)S(=O)(=O)c1ccc(S(=O)(=O)Nc2ccc3c(c2)oc2ccccc23)cc1,92%,4.6% (inactive)
CCCCOC(=O)CSc1nc2c(cc1C#N)C(=O)CC(C)(C)C2,96.9%,37.8% (inactive)
Cc1ccc(S(=O)(=O)Cc2ccc(C(=O)NCCCN3CCN(C)CC3)o2)cc1,115%,22.2% (inactive)
Cc1onc(-c2c(Cl)cccc2Cl)c1C(=O)NCCCN1CCOCC1,84%,-48.9% (inactive)
O=C(O)C1C2C=CC(O2)C1C(=O)NCc1ccc(Cl)cc1 (stereo not given),100%,16.4% (inactive)
CC(C)OC(=O)CSc1nnnn1-c1ccc2c(c1)OCCO2,118%,-0.1% (inactive)
CCOC(=O)Cc1nn2c(=O)cc(C)nc2s1,94.9%,2.2% (inactive)
O=C(CSc1ncnc2sc3c(c12)CCCCC3)NCc1ccco1,128%,-196% (inactive)
CCCn1c(SCC(=O)Nc2cc(C)on2)nc2c1c(=O)n(C)c(=O)n2C,152%,-36.6% (inactive)

# — PubChem BioAssay
